In PMC4552634, “A New Set of Chemical Starting Points with Plasmodium falciparum Transmission-Blocking Potential for Antimalarial Drug Discovery” (PLoS ONE, 2015):
About 3,200 (25%) of roughly 13,000 compounds showed an effect of 50% or more. The list shows a part of the results.

Each compound was assayed on P. falciparum stage V gametocytes. Conditions: 48 h, 5 µM; inhibitor.
Parameters: BacTiter-Glo ATP luminescence viability of purified stage V gametocytes in 384-well plates, per cent inhibition versus DMSO

Row | SMILES | % Inhibition [%]
1 | CN1CCCc2cc(NC(=O)c3cc(-c4ccc(Cl)cc4)cs3)ccc2C1 [TCMDC-134050] | 7.243
2 | NC(=O)c1c(Cl)nc2ccccc2c1Cl [TCMDC-131373] | -0.4742
3 | Cn1nc(-c2cccc(CN[C@@H]3CCc4ccc(O)cc43)c2)c2cnc(NCCCN3CCCC3)nc21 [TCMDC-135035] | 59.7
4 | CCC1(C)N=C(N)N=C(N)N1c1ccc(Cl)cc1 (centres unmarked) [TCMDC-132039] | 4.957
5 | CN(C)CCCOc1ccc(CCNCc2cccc(Oc3ccc(Cl)cc3)c2)cc1 [TCMDC-140092] | 79.59
6 | Nc1nc(N)c2c(ccc3c2ccn3CCCC(F)(F)F)n1 [TCMDC-138622] | 32.41
7 | Cc1cc(N2CCCC2)nc(Nc2ccc(NC(=O)Cc3ccccc3)cc2)n1 [TCMDC-124967] | -3.146
8 | Cc1[nH]c(C)c([N+](=O)[O-])c(=O)c1-c1ccc(Oc2ccc(OC(F)(F)F)cc2)cc1 [TCMDC-135555] | -1.899
9 | FC(F)(F)COc1ccc2ccccc2c1CNCCCCCCNCc1c(OCC(F)(F)F)ccc2ccccc12 [TCMDC-137816] | 113.4
10 | CC1(C)Cc2c(oc3ncn(CCn4cnc5oc6c(c5c4=N)CC(C)(C)SC6)c(=N)c23)CS1 [TCMDC-125795] | -5.815
11 | N#Cc1cnc(Nc2ccc(Oc3ccccc3)cc2)nc1Nc1cccc(S(N)(=O)=O)c1 [TCMDC-138613] | -50.28
12 | COc1ccc(C(C(=O)NC2CCN(C[C@H](O)c3ccnc4ccc(OC)cc34)CC2)N2CCN(c3ccc([N+](=O)[O-])cc3)CC2)cc1 (some centres unmarked) [TCMDC-140992] | -4.461
13 | CCc1cc(NCc2ccncc2)nc(Nc2ccc(F)cc2)n1 [TCMDC-134015] | 15.5
14 | Cc1cccc2[nH]c(-c3cccc(-c4cccc(NC(=O)Nc5cccc(C#N)c5)c4)c3)nc12 [TCMDC-133194] | -35.1
15 | COc1ccccc1CNc1ccnc(NCCc2cccc(C(F)(F)F)c2)n1 [TCMDC-135117] | 62.08
16 | c1ccc(CCNCc2ccc(-c3ccc(CNc4ccc5ncccc5c4)cc3)cc2)cc1 [TCMDC-140725] | -47.08
17 | COc1ccc(CNCc2ccsc2)cc1-c1ccc(S(=O)(=O)NCCN2CCCC2)s1 [TCMDC-132298] | 91.71
18 | CCCCCCCN1C2CCC1CC(CCOc1ccnc3ccc(OC)cc13)C2 (centres unmarked) [TCMDC-139275] | 73.47
19 | COc1cc(CN2CCC(NC(=O)[C@H](Cc3ccccc3)NC(=O)Nc3ccc(Oc4ccccc4)cc3)C2)ccc1O (stereo partly drawn) [TCMDC-140500] | -15.62
20 | Cc1ccc2c(Cl)c(C(=O)N3CCCc4ccccc43)sc2c1 [TCMDC-125658] | 1.703
21 | CCCCC#Cc1cnc2nc(N)[nH]c(=O)c2n1 [TCMDC-137943] | 7.746
22 | CN(CCCCNC(=O)/C=C/c1ccccc1)C1CC2(CCN(C(=O)OC(C)(C)C)CC2)c2ccccc21 (centres unmarked) [TCMDC-132882] | -12.8
23 | Cc1nc(-c2ccc(-c3ccc(NC(=O)c4coc5ccc(N6CC(C)N(C)C(C)C6)cc45)cc3)c(C)c2)no1 (stereo not drawn) [TCMDC-141233] | 92.65
24 | CC(C)N(CCOc1ccc2c(c1)N(C(=O)Nc1cc(Br)cc(C(F)(F)F)c1)CC2)C(C)C [TCMDC-140250] | -0.9347
25 | CN(C)CCC=C1c2ccccc2Sc2c(O)cc(Cl)cc21 [TCMDC-123466] | -77.93

Row | SMILES | % Inhibition [%]
26 | FC(F)(F)c1ccc2[nH]c(-c3ccc(-c4cccc(CNCc5cnn(-c6ccccc6)n5)c4)s3)nc2c1.O=C(O)C(F)(F)F [TCMDC-132968] | -47.17
27 | CCn1c(Sc2ccc(C#N)c([N+](=O)[O-])c2)nnc1-c1cccc(Cl)c1 [TCMDC-135592] | 10.47
28 | CN(C)c1ccc(C=Cc2nc(=O)c3ccccc3o2)cc1 [TCMDC-123870] | 44.95
29 | O=C(n1c(-c2cc3ccccc3n2C(=O)C(F)(F)F)cc2ccccc21)C(F)(F)F [TCMDC-131570] | 0.2533
30 | NC1CCN(c2nc(NCCc3ccc(O)cc3)nc(NCc3ccccc3-c3ccc(C(F)(F)F)cc3)n2)CC1 [TCMDC-133442] | 32.82
31 | COc1ccc(CN2CCCN(Cc3cccc(NC(=O)c4ccc5ccccc5c4)c3)CC2)cc1 [TCMDC-141853] | -65.02
32 | O=C(/C=C/c1ccc(Cl)c(Cl)c1)NCCCCCN1CCCC(C(=O)Nc2ccc(Cl)c(Cl)c2)C1 (stereo not drawn) [TCMDC-136126] | 74.26
33 | Cc1ccccc1C(O)CNc1ccnc(Nc2cccc(C#N)c2)n1 (stereo not drawn) [TCMDC-136566] | 9.635
34 | C=CCN1C(=O)c2[nH]nc(-c3cc(C)c(C)cc3O)c2C1c1cccc(Br)c1 (centres unmarked) [TCMDC-124621] | 9.594
35 | CCCN(CCC)CCCN(CCCN(CCC)CCC)c1cc(C)nc(Nc2ccc3cc(Br)ccc3c2)n1 [TCMDC-138006] | 102.3
36 | CN(C)CCCNCc1ccc(-c2ccc(C(F)(F)F)cc2)cc1 [TCMDC-140011] | 92.27
37 | COc1ccc(CCNC(=O)c2cc(C)ccc2O)cc1-c1ccc(C(C)(C)C)cc1 [TCMDC-136184] | 6.315
38 | COCCN(C)CCCOc1cc2c(cc1OC)ncn2-c1cc(OCc2ccccc2C(F)(F)F)c(C(N)=O)s1 [TCMDC-135214] | 33.23
39 | O=S(=O)(NC1CCN(c2ccnc3cc(Cl)ccc23)C1)c1ccc(F)cc1 (centres unmarked) [TCMDC-133654] | 5.841
40 | Cc1nc2nc(N)nc(N)c2c(C)c1Cc1ccc(C(N)=O)cc1 [TCMDC-137641] | 15.14
41 | CCN(CCCN1CCCCC1)c1cc(C)nc(Nc2cc(Br)ccc2C)n1 [TCMDC-132432] | 22.76
42 | Cc1ccc(C(=O)Nc2cc(C(F)(F)F)cc(C(F)(F)F)c2)cc1[N+](=O)[O-] [TCMDC-125645] | -10.1
43 | CC(C)CCCC(C)(C)NC[C@@H](O)[C@H](Cc1ccccc1)NC(=O)c1cccc(CCC2CC2)c1 [TCMDC-136602] | 71.1
44 | Cc1cc(Nc2ccccc2)nc(Nc2ccccc2C)n1 [TCMDC-123883] | 4.396
45 | COc1ccc(S(=O)(=O)N2CCCc3ccc(Br)cc32)cc1N1CCN(C(=O)C(Cl)(Cl)Cl)CC1 [TCMDC-139339] | 22.46
46 | CC(C)(C)c1ccc2nccc(Nc3cccc(O)c3)c2c1 [TCMDC-138884] | 71.55
47 | COc1ccc(CNCc2ccc(-c3ccc(-c4nc5cccc(C)c5[nH]4)s3)cc2)cc1.O=C(O)C(F)(F)F [TCMDC-132727] | 15.75
48 | O=C(CNC1CCCCC1)c1ccc(O)c(O)c1 [TCMDC-123961] | 59.16
49 | COc1cc2ccccc2cc1CNCCCCCCNCc1cc2ccccc2cc1OC [TCMDC-137955] | 4.122
50 | COc1cc(Cc2cnc(N)nc2N)cc(OCc2cccc(C(=O)O)c2)c1OC [TCMDC-137888] | -0.7108
